# Assay results reported in the supplement of paper PMC10338343.
# ± gives the standard deviation.
# Test system: MILI (PIWIL2) piRISC loaded with L1MC piRNA (26 nt)
# Assay: pre-steady-state target cleavage rate (min^-1); guide: L1MC piRNA 5'p-UAACUAAAUACUAUGCAAGCUGUAGG; MIWI and MILI are mouse PIWI proteins and EfPiwi is from a freshwater sponge; tags in brackets are library labels; higher = faster piRNA-guided slicing of the target
# Conditions: auxiliary factor: 500 nM mouse GTSF1
# Outline: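 Cleave-'n-Seq reactions paired 0.1 nM transcribed, DNA-blocked target RNA library with 1 nM active affinity-purified piRISC holding one synthetic guide, plus or minus 500 nM GTSF1 partner protein, in HEPES–potassium acetate buffer at 33 °C for 0–8 or 0–960 min. After sequencing of uncleaved targets and normalisation to depth and weakly complementary targets, the pre-steady-state cleavage rate was taken from a burst-and-steady-state fit. Three trials were pooled, and k3 was capped at 0.0001 min^-1.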
row,Sequence,pre-steady-state target cleavage rate
1,UCCUGGAUCAGCUACCAUAGUAUUUAGUAA,0.127 ± 0.012
2,UCCUGGAUGAGCUUGCAUAGUAUUAUGUUA,0.172 ± 0.036
3,UCCUGGAUGAGCUUGCAUAGUAUUUUGAAA,0.0223 ± 0.0096
4,UCCUGGAUCAGCUUCGAUAGUAUUUAGUAA,0.158 ± 0.016
5,UCCUGGAUGUCGAUGCAUAGUAUUUAGUGA,0.0843 ± 0.016
6,UCCUGGAUGUCGUUGCAUAGUAUGUAGUUA,0.015 ± 0.0074
7,UCCUGGAACAGCUUGCAUAGUUUAUAGUUA,0.029 ± 0.0097
8,UCCUGGAUGUCGUUGCAUAGUAUUAAGUAA,0.0273 ± 0.012
9,UCCUGGAUCAGCAAGCAUAGUAUUUUCAAA,0.024 ± 0.0074
10,UCCUGCUACAGCUUGCAUAGUAUAUUCAAA,0.209 ± 0.059
11,UCCUGGAUGACGUUGCAUAGUAUUUAGUAA,0.136 ± 0.022
12,UCCUGGAACAGCUUGGAUAGUAUUUACUUA,0.0413 ± 0.012
13,UCCUGGAUCAGCUUGCAUAGUAUUUAGCUA,0.00534 ± 0.0036
14,UCCUGGUACAGCUUGCAUAGAAUUUACUUA,0.0206 ± 0.011
15,UCCUGGAUGUCGUUGCAUAGUAUUUAGCUUA,0.0208 ± 0.0083
16,UCCUCCUUGUGCUUGCAUAGUAUUUUCAAA,0.0192 ± 0.0073
17,UCCUGGUACAGCUUGCAUAGUAUUUUCAUA,0.0352 ± 0.014
18,UCCUGGAUGUGCUUCCAUUGUAUUUAGUUA,0.0206 ± 0.0071
19,UCCUGGAUGUCCUUGCAUACUAUUUUGUUA,0.00525 ± 0.0044
20,UCCUGGAUGUCGAAGCAUAGUAUUUGAGUUA,0.0579 ± 0.012
21,UCCUGGAUGUCCUUGCAUAGUAUAAUCAAA [g8:g19:cont:t1A],0.00606 ± 0.0037
22,UCCUCCUACAGCUUGCAAUCUAUUUACAAA,0.0157 ± 0.0069
23,UCCUCCUACAGCUUGCAUAGUUUUUAGAUA,0.0768 ± 0.022
24,UCCUGGAUGUGCUUGCAUAGUAAAUAGUAA,0.0121 ± 0.0056
25,UCCUGCUACAGCAAGCAUAGUAUUUAGAAA,0.217 ± 0.052
26,UCCUCCUACAGCUAGCAUAGAAUUUAGUUA,0.0602 ± 0.011
27,UCCUGGAUCAGCUUGCAUAGUAUUUAUUA,0.044 ± 0.011
28,UCCUGGUACAGCUUGCAUUGUAUUUACAAA,0.0165 ± 0.0077

# Same assay, conditions: auxiliary factor: none (no GTSF1)
row,Sequence,pre-steady-state target cleavage rate
1,UCCUGGAUGUCGAACGAUAGUAUAUUAGUUA,< 0.0001
2,UCCUGGAUGUCGAUCCAUUGUAUUUAGUUA,< 0.0001
3,UCCUGGAUGUCGAAGCAUAGAAUUUACUUA,< 0.0001
4,UCCUGGAUGUCGAACGUAUCUUAUUAGUUA,< 0.0001
5,UCCUGGAUGUCGAAGCAUAGUAUUAUCUUA,< 0.0001
6,UCCUGGAUGUCGAACGUAUGUAUUUUCAAA [g6:g11:cont:t1A],< 0.0001
7,UCCUGGAUGUCGUUGCAUAGUUUUAAGUUA,0.0042 ± 0.0022
8,UCCUGGAUGUCGAACGAUUCAAUUUAGUUA,< 0.0001
9,UCCUGGAACAGCUUCGAUAGUAUUUACAAA,< 0.0001
10,UCCUGGAUGUCGUUCCUUAGUAUUUAGUUA,< 0.0001
11,UCCUGGAUGUCGAAGCUUAGUAUUUUGUUA,< 0.0001
12,UCCUGGAUGUCGAACGAAAGUAUUUAGUAA,< 0.0001
